According to PMC11066047:

Tests used:
[1] = target: ATP synthase subunit gamma, mitochondrial (UniProt P38077); assay: cross-link between two proteins; cross-linking mass spectrometry
[2] = target: ATP-dependent molecular chaperone HSC82 (UniProt P15108); assay: cross-link between two proteins; affinity purification or IP with mass spectrometry; cross-linking mass spectrometry
[3] = target: Protein transport protein SSS1 (UniProt P35179); assay: as above
[4] = target: ATP synthase subunit 4, mitochondrial (UniProt P05626); assay: cross-link between two proteins; cross-linking mass spectrometry
[5] = target: 26S proteasome regulatory subunit 8 homolog (UniProt Q01939); assay: as above
Chain of 26S proteasome regulatory subunit 8 homolog (Q01939 whole entry): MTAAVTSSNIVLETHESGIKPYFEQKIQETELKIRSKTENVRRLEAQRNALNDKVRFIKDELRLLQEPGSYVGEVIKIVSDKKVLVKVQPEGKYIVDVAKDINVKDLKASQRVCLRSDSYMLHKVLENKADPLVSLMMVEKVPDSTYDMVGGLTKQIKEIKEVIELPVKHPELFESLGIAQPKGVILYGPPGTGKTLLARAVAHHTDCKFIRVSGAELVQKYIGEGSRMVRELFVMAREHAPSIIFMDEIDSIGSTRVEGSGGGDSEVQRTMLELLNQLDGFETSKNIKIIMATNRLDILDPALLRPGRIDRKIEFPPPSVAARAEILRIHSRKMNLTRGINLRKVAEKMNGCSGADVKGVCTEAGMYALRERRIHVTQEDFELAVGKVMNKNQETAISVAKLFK

[6] = target: 2-isopropylmalate synthase 2, mitochondrial (UniProt Q12166); assay: as above
[7] = target: Elongation factor 3A (UniProt P16521); assay: cross-link between two proteins; affinity purification or IP with mass spectrometry; cross-linking mass spectrometry
[8] = target: Heat shock protein homolog SSE1 (UniProt P32589); assay: cross-link between two proteins
[9] = target: Heat shock protein homolog SSE2 (UniProt P32590); assay: cross-link between two proteins; affinity purification or IP with mass spectrometry; cross-linking mass spectrometry
[10] = target: Large ribosomal subunit protein eL21A (UniProt Q02753); assay: as above
[11] = target: Large ribosomal subunit protein eL8B (UniProt P29453); assay: as above
[12] = target: Large ribosomal subunit protein uL24B (UniProt P53221); assay: as above
[13] = target: Signal transduction protein MDG1 (UniProt P53885); assay: as above
[14] = target: Small ribosomal subunit protein eS1B (UniProt P23248); assay: as above
[15] = target: Small ribosomal subunit protein uS10 (UniProt P38701); assay: as above
[16] = target: Small ribosomal subunit protein uS11B (UniProt P39516); assay: as above
[17] = target: Ribosome-associated molecular chaperone SSB1 (UniProt P11484); assay: as above
Chain of Ribosome-associated molecular chaperone SSB1 (P11484 whole entry): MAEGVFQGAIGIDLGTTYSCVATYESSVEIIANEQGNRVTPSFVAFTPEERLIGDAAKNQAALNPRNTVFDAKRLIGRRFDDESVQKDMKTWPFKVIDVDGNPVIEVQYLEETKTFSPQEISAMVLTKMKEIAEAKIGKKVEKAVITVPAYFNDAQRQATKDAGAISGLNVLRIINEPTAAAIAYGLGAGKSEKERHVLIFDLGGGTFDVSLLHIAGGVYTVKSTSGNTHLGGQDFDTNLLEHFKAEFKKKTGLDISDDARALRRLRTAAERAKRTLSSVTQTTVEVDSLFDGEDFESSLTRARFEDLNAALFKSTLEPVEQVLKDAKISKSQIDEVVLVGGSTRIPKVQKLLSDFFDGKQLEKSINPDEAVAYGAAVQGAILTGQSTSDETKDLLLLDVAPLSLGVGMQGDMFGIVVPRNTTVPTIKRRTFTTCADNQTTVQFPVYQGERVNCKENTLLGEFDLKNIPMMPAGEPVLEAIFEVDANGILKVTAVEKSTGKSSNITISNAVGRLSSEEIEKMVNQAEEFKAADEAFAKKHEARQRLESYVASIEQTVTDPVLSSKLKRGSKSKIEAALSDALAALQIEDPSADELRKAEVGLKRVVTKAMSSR

[18] = target: 26S proteasome regulatory subunit 4 homolog (UniProt P40327); assay: cross-link between two proteins; cross-linking mass spectrometry
Chain of 26S proteasome regulatory subunit 4 homolog (P40327 whole entry): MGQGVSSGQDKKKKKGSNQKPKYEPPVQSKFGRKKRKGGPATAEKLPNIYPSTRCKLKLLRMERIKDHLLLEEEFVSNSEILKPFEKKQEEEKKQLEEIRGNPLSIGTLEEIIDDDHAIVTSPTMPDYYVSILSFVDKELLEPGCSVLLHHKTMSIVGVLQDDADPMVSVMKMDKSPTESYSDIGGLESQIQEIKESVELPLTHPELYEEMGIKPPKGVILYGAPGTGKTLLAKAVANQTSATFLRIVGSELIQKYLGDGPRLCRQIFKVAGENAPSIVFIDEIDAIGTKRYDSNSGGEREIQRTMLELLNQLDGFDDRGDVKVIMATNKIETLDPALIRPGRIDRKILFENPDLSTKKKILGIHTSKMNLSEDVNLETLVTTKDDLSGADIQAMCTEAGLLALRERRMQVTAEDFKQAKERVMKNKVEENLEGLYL

[19] = target: 26S proteasome regulatory subunit RPN3 (UniProt P40016); assay: as above
Chain of 26S proteasome regulatory subunit RPN3 (P40016 whole entry): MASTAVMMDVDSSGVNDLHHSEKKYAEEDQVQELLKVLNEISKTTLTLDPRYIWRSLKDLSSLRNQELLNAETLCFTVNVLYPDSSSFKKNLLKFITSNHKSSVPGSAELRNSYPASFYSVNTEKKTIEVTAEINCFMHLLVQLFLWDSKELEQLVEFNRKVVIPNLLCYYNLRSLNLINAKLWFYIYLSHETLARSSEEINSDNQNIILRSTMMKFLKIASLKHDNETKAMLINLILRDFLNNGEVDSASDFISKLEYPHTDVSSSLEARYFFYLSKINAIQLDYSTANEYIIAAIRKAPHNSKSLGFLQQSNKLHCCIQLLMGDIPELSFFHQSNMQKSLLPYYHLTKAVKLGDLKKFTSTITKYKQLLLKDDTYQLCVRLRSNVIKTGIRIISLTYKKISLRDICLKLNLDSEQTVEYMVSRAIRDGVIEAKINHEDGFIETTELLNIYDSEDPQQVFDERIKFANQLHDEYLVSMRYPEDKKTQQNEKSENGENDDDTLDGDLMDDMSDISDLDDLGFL

[20] = target: 26S proteasome subunit RPT4 (UniProt P53549); assay: as above
Chain of 26S proteasome subunit RPT4 (P53549 whole entry): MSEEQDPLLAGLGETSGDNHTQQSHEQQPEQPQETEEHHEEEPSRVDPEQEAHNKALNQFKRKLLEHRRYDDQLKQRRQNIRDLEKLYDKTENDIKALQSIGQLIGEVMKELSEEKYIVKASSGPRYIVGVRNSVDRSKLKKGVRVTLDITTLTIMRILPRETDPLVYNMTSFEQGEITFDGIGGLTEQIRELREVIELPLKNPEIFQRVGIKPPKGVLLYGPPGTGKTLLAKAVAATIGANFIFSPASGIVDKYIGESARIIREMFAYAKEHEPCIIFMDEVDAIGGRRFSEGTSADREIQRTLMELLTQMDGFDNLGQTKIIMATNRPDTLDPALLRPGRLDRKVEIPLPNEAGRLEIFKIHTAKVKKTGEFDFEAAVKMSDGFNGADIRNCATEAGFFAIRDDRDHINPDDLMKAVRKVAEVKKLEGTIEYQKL

[21] = target: ATP synthase subunit f, mitochondrial (UniProt Q06405); assay: as above
[22] = target: ATP-dependent RNA helicase HAS1 (UniProt Q03532); assay: as above
Chain of ATP-dependent RNA helicase HAS1 (Q03532 whole entry): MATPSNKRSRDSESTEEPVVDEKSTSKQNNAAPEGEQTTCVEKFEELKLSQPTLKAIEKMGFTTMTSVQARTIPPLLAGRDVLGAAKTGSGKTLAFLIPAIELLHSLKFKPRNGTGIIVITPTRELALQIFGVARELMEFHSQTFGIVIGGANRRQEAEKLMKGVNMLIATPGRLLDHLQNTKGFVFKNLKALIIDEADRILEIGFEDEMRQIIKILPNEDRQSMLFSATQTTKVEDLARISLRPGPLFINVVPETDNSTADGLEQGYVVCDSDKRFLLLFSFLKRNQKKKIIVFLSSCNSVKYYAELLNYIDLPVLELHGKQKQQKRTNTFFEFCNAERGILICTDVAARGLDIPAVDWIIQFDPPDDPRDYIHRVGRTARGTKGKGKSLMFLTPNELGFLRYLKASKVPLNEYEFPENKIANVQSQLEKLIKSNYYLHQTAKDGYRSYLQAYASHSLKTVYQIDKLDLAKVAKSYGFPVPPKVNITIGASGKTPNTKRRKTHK

[23] = target: ATP-dependent RNA helicase DBP10 (UniProt Q12389); assay: as above
[24] = target: ATP synthase subunit 5, mitochondrial (UniProt P09457); assay: as above
[25] = target: ATP synthase subunit H, mitochondrial (UniProt Q12349); assay: as above
[26] = target: ATP synthase subunit d, mitochondrial (UniProt P30902); assay: as above
[27] = target: 26S proteasome regulatory subunit RPN8 (UniProt Q08723); assay: as above
Chain of 26S proteasome regulatory subunit RPN8 (Q08723 whole entry): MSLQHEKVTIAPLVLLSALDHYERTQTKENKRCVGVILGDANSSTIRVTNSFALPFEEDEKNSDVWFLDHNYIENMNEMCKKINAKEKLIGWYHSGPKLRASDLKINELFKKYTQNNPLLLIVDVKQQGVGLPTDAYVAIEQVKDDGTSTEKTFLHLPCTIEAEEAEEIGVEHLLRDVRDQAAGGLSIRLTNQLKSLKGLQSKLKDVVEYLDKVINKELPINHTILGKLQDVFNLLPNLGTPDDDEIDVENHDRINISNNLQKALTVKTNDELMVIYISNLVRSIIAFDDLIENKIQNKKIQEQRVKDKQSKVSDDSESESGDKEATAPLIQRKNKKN

[28] = target: 26S proteasome regulatory subunit 7 homolog (UniProt P33299); assay: as above
[29] = target: 26S proteasome regulatory subunit RPN9 (UniProt Q04062); assay: as above
[30] = target: 26S proteasome regulatory subunit RPN7 (UniProt Q06103); assay: as above
[31] = target: Large ribosomal subunit protein eL22A (UniProt P05749); assay: as above
[32] = target: Large ribosomal subunit protein uL3 (UniProt P14126); assay: as above
[33] = target: 26S proteasome regulatory subunit RPN2 (UniProt P32565); assay: as above
[34] = target: Heat shock protein STI1 (UniProt P15705); assay: cross-link between two proteins; affinity purification or IP with mass spectrometry; cross-linking mass spectrometry
Chain of Heat shock protein STI1 (P15705 whole entry): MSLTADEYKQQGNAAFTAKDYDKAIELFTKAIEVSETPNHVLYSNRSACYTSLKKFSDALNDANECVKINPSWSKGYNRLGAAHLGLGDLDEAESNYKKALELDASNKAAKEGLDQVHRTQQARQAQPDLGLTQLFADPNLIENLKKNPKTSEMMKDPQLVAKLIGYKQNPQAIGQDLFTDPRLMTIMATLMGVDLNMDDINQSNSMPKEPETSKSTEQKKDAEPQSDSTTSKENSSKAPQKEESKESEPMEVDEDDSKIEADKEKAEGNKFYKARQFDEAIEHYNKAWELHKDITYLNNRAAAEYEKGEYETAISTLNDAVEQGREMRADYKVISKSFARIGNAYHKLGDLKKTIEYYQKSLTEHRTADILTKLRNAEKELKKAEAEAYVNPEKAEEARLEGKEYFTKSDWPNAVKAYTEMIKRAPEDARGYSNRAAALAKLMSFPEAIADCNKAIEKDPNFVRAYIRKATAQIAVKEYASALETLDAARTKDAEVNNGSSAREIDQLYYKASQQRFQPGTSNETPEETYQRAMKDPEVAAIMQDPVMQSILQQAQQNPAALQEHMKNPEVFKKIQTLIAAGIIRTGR

[35] = target: ATP synthase subunit K, mitochondrial (UniProt P81451); assay: cross-link between two proteins; cross-linking mass spectrometry
[36] = target: Large ribosomal subunit protein eL13B (UniProt P40212); assay: as above
[37] = target: Casein kinase II subunit beta (UniProt P43639); assay: as above
[38] = target: Casein kinase II subunit beta' (UniProt P38930); assay: as above
[39] = target: Cytochrome b-c1 complex subunit 10, mitochondrial (UniProt P37299); assay: as above
Chain of Cytochrome b-c1 complex subunit 10, mitochondrial (P37299 whole entry, one chain of several): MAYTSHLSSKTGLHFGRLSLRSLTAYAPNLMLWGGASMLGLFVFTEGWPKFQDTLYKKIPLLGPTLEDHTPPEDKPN

[40] = target: Cytochrome b-c1 complex subunit 2, mitochondrial (UniProt P07257); assay: as above
[41] = target: Cytochrome c oxidase subunit 12, mitochondrial (UniProt Q01519); assay: as above
[42] = target: Cytochrome c oxidase subunit 5A, mitochondrial (UniProt P00424); assay: as above
[43] = target: Cytochrome c oxidase subunit 6, mitochondrial (UniProt P00427); assay: as above
[44] = target: DNA-directed RNA polymerase II subunit RPB11 (UniProt P38902); assay: as above
[45] = target: DNA-directed RNA polymerases I, II, and III subunit RPABC5 (UniProt P22139); assay: as above
Chain of DNA-directed RNA polymerases I, II, and III subunit RPABC5 (P22139 whole entry): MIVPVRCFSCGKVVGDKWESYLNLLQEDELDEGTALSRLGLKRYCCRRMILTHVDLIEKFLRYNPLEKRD

[46] = target: FK506-binding protein 4 (UniProt Q06205); assay: as above
[47] = target: H/ACA ribonucleoprotein complex subunit NOP10 (UniProt Q6Q547); assay: cross-link between two proteins

Chain of Ribosome-associated molecular chaperone SSB1, P11484 (P11484 whole entry): as the sequence (P11484 whole entry) above
Chain of Nucleolar protein 16, P40007 (P40007 whole entry): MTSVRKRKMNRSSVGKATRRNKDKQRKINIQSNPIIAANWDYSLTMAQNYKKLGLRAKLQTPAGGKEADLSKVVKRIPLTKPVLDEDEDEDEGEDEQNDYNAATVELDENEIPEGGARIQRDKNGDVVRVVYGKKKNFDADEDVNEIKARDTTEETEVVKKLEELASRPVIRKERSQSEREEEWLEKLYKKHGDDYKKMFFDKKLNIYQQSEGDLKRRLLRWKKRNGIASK
Chain of Protein transport protein SSS1 (P35179 whole entry): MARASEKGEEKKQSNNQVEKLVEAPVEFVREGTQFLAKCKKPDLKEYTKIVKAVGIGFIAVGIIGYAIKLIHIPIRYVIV

ATP synthase subunit epsilon, mitochondrial, P21306
listed as a hit [1]: yes

ATP-dependent molecular chaperone HSP82, P02829
listed as a hit [2]: yes

Protein transport protein SEC61, P32915
listed as a hit [3]: yes

ATP synthase subunit beta, mitochondrial, P00830
listed as a hit [4]: yes

26S proteasome regulatory subunit 4 homolog, P40327
listed as a hit [5]: yes

2-isopropylmalate synthase, P06208
listed as a hit [6]: yes

Ribosome-associated molecular chaperone SSB1, P11484
listed as a hit [7]: yes | listed as a hit [8]: yes | listed as a hit [9]: yes | listed as a hit [10]: yes | listed as a hit [11]: yes | listed as a hit [12]: yes | listed as a hit [13]: yes | listed as a hit [14]: yes | listed as a hit [15]: yes | listed as a hit [16]: yes

Large ribosomal subunit protein uL29B, P0CX85
listed as a hit [17]: yes

26S proteasome regulatory subunit RPN2, P32565
listed as a hit [18]: yes | listed as a hit [5]: yes | listed as a hit [19]: yes

Polyadenylate-binding protein, cytoplasmic and nuclear, P04147
listed as a hit [17]: yes

26S proteasome regulatory subunit 6B homolog, P33298
listed as a hit [19]: yes | listed as a hit [20]: yes

ATP synthase subunit d, mitochondrial, P30902
listed as a hit [21]: yes

Proteasome-interacting protein CIC1, P38779
listed as a hit [22]: yes

26S proteasome regulatory subunit RPN12, P32496
listed as a hit [19]: yes

Ribosome biogenesis protein NSA2, P40078
listed as a hit [23]: yes

ATP synthase subunit 4, mitochondrial, P05626
listed as a hit [24]: yes | listed as a hit [25]: yes | listed as a hit [26]: yes

26S proteasome regulatory subunit RPN10, P38886
listed as a hit [27]: yes

26S proteasome regulatory subunit 6A, P33297
listed as a hit [18]: yes | listed as a hit [28]: yes | listed as a hit [29]: yes

Heat shock protein SSA2, P10592
listed as a hit [17]: yes

Enolase 1, P00924
listed as a hit [17]: yes

Heat shock protein STI1, P15705
listed as a hit [19]: yes

26S proteasome complex subunit SEM1, O94742
listed as a hit [30]: yes

Large ribosomal subunit protein eL24A, P04449
listed as a hit [31]: yes | listed as a hit [32]: yes | listed as a hit [17]: yes

26S proteasome regulatory subunit 7 homolog, P33299
listed as a hit [18]: yes

Ubiquitin C-terminal hydrolase RPN11, P43588
listed as a hit [5]: yes | listed as a hit [27]: yes | listed as a hit [20]: yes

26S proteasome regulatory subunit RPN13, O13563
listed as a hit [33]: yes

ATP-dependent molecular chaperone HSC82, P15108
listed as a hit [34]: yes

ATP synthase subunit e, mitochondrial, P81449
listed as a hit [35]: yes

Nucleolar protein 16, P40007
listed as a hit [22]: yes | listed as a hit [36]: yes

Casein kinase II subunit alpha, P15790
listed as a hit [37]: yes

Casein kinase II subunit alpha', P19454
listed as a hit [38]: yes

Cytochrome b-c1 complex subunit 2, mitochondrial, P07257
listed as a hit [39]: yes

Cytochrome b-c1 complex subunit 1, mitochondrial, P07256
listed as a hit [40]: yes

Respiratory supercomplex factor 2, mitochondrial, P53721
listed as a hit [41]: yes

Cytochrome b-c1 complex subunit 6, mitochondrial, P00127
listed as a hit [42]: yes

Cytochrome c oxidase subunit 5A, mitochondrial, P00424
listed as a hit [43]: yes

DNA-directed RNA polymerase II subunit RPB3, P16370
listed as a hit [44]: yes | listed as a hit [45]: yes

DNA-directed RNA polymerase II subunit RPB2, P08518
listed as a hit [45]: yes

25S rRNA (cytosine(2870)-C(5))-methyltransferase, P40991
listed as a hit [46]: yes

H/ACA ribonucleoprotein complex subunit CBF5, P33322
listed as a hit [47]: yes
